The test system of experiment [1] is MDA-MB-231. In words: cell viability relative to vehicle unstimulated control (fraction); higher = more viable cells. To be noted: pre-treatment time: 18 h then 24 h IFNg/TNF.
In experiment [2] the test system is MDA-MB-231. Briefly: kynurenine production, fold change vs DMSO IFNg/TNF control; higher = more kynurenine produced (less inhibition). The conditions noted are these: pre-treatment time: 18 h then 24 h IFNg/TNF. Summed up: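 In 96-well plates, MDA-MB-231 cells (7 × 10^4/well) were given 24 h to settle, pre-treated for 18 h with each natural product in 0.1% DMSO, and stimulated for 24 h with IFNγ (1 U/ml) and TNF (6.25 ng/ml) at 37°C. Supernatants were processed with trichloroacetic acid and p-dimethylaminobenzaldehyde and read at 492 nm against 0–100 μM standards. In the first screening round, kynurenine production, as fold change over same-plate cytokine-stimulated vehicle wells, was averaged over duplicate plates.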

The values that follow come from the supplement of paper PMC13094657.

± gives the standard deviation of the averaged measurements.
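For cell viability relative to vehicle unstimulated control in this document: viability of the cells left after supernatant collection, read with Deep Blue dye added for 4 h, as absorbance at 570 nm minus 600 nm.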

Take `C[C@]1(O)C[C@@H](O)[C@]2(O)C=CO[C@@H](O[C@H]3O[C@H](CO)[C@@H](O)[C@H](O)[C@H]3O)[C@@H]21` [Harpagide] (compound dose: 10 uM): in the experiment with MDA-MB-231 [1], the cell viability turned out to be 1.02 ± 0.016. For the same compound, in the experiment with MDA-MB-231 [2], the kynurenine production was 0.747 ± 0.068.
On to `C=C1C(=O)O[C@H]2C[C@H](C)C(/C=C/C(C)=O)=CC[C@H]12` [Xanthatin] (compound dose: 10 uM), for which the cell viability with MDA-MB-231 [1] is 0.66 ± 0.18. Moreover, in the experiment with MDA-MB-231 [2], the kynurenine production came to 0.13 ± 0.042.
Take `C[C@@H]1O[C@@H](O[C@H]2[C@H](O[C@H]3CC[C@@]4(C)[C@@H](CC[C@]5(C)[C@@H]4CC=C4[C@@H]6CC(C)(C)CC[C@]6(C(=O)O[C@@H]6O[C@H](CO[C@@H]7O[C@H](CO)[C@@H](O[C@@H]8O[C@@H](C)[C@H](O)[C@@H](O)[C@H]8O)[C@H](O)[C@H]7O)[C@@H](O)[C@H](O)[C@H]6O)CC[C@]45C)[C@]3(C)CO)OC[C@H](O)[C@@H]2O)[C@H](O)[C@H](O)[C@H]1O` [Hederacoside C] (compound dose: 10 uM): the cell viability in the experiment on MDA-MB-231 [1] is 1.05 ± 0.024. The kynurenine production with MDA-MB-231 [2] came to 1.25 ± 0.18.
As to `CCCCCC(=O)O[C@@H]1[C@@H](C)[C@@]2(O)[C@@H](C=C(CO)C[C@]3(O)C(=O)C(C)=C[C@@H]23)[C@@H]2C(C)(C)[C@]12OC(=O)CCCCC` [Phorbol 12, 13-Dihexanoate] (compound dose: 10 uM), the cell viability with MDA-MB-231 [1] came to 1.05 ± 0.076. For the same compound, the kynurenine production with MDA-MB-231 [2] turned out to be 0.896 ± 0.056.
Consider `CC(=O)OC1COC(OC2CCC34CC35CCC3(C)C(C6(C)CCC(C(C)(C)O)O6)C(O)CC3(C)C5CC(OC3OC(CO)C(O)C(O)C3O)C4C2(C)C)C(OC(C)=O)C1O` (stereo unspecified) [Isoastragaloside I] (compound dose: 10 uM), for which the cell viability in the experiment with MDA-MB-231 [1] is 0.983 ± 0.0057. Further, the kynurenine production with MDA-MB-231 [2] was 0.925 ± 0.059.
For the compound `COc1ccc(C[C@H]2COC(=O)[C@]2(O)Cc2ccc(O[C@@H]3O[C@H](CO)[C@@H](O)[C@H](O)[C@H]3O)c(OC)c2)cc1OC` [Tracheloside] (compound dose: 10 uM), in the experiment on MDA-MB-231 [1], the cell viability was determined as 0.8831 ± 0.0055. In addition, the kynurenine production with MDA-MB-231 [2] was 0.824 ± 0.11.
In the same order, the values of `C=C(C)[C@@H]1CC[C@]2(C(=O)O)CC[C@]3(C)[C@H](CC[C@@H]4[C@@]5(C)CC[C@H](OC(=O)CC(C)(C)C(=O)O)C(C)(C)[C@@H]5CC[C@]43C)[C@@H]12` [Bevirimat] (compound dose: 10 uM) are 1.018 ± 0.0069 and 0.778 ± 0.15.
Turning to `COC(=O)C1=CO[C@@H](O)[C@@H]2C(CO)=CC[C@H]12` [Genipin] (compound dose: 10 uM), in the experiment on MDA-MB-231 [1], the cell viability was 1 ± 0.026. Moreover, in the experiment on MDA-MB-231 [2], the kynurenine production amounted to 0.76 ± 0.052.
In the case of `C=C1[C@H](OC(=O)C(C)C)[C@@H](O)[C@@H](OC(C)=O)C(C)(C)/C=C/[C@H](C)[C@H](OC(C)=O)[C@@]2(O)C[C@@](C)(OC(C)=O)[C@H](OC(=O)c3ccccc3)[C@@H]2[C@H]1OC(C)=O` [Jatrophane 4] (compound dose: 10 uM), the cell viability with MDA-MB-231 [1] is 1.1 ± 0.017. Besides, the kynurenine production in the experiment with MDA-MB-231 [2] came out at 0.7528 ± 0.0061.
For `CC1(C)[C@@H](O[C@H]2O[C@H](C(=O)O)[C@@H](O)[C@H](O)[C@H]2O[C@@H]2O[C@H](C(=O)O)[C@@H](O)[C@H](O)[C@H]2O)CC[C@]2(C)[C@H]3C(=O)C=C4[C@@H]5C[C@@](C)(C(=O)O)CC[C@]5(C)CC[C@@]4(C)[C@]3(C)CC[C@@H]12` [Dipotassium glycyrrhizinate] (compound dose: 10 uM) the same measures were 0.924 ± 0.031 and 0.808 ± 0.21.
On to `CC(C)=CCC[C@](C)(O)[C@H]1CC[C@]2(C)[C@@H]1[C@H](O)C[C@@H]1[C@@]3(C)CC[C@H](O)C(C)(C)[C@@H]3[C@@H](O[C@@H]3O[C@H](CO)[C@@H](O)[C@H](O)[C@H]3O[C@@H]3OC[C@@H](O)[C@H](O)[C@H]3O)C[C@]12C` [Notoginsenoside R2] (compound dose: 10 uM), for which the cell viability with MDA-MB-231 [1] came to 1.04 ± 0.031. Further, in the experiment on MDA-MB-231 [2], the kynurenine production worked out at 1.24 ± 0.12.
With `CC1(C)CC[C@]2(C(=O)O[C@@H]3O[C@H](CO)[C@@H](O)[C@H](O)[C@H]3O)CC[C@]3(C)C(=CC[C@@H]4[C@@]5(C)CC[C@H](O[C@@H]6O[C@H](CO)[C@@H](O)[C@H](O[C@@H]7O[C@H](CO)[C@@H](O)[C@H](O)[C@H]7O)[C@H]6O[C@@H]6O[C@H](CO)[C@@H](O)[C@H](O)[C@H]6O)[C@@](C)(CO)[C@@H]5CC[C@]43C)[C@@H]2C1` [Araloside VII] (compound dose: 10 uM), the cell viability with MDA-MB-231 [1] is 0.941 ± 0.026. Further, the kynurenine production in the experiment on MDA-MB-231 [2] amounted to 0.825 ± 0.13.
As to `CC1=CC23C(=O)C(C=C4COC(C)(C)OC4C24OC(C)(C)OC14)C1C(CC3C)C1(C)C` (stereo unspecified) [Ingenol-3,4,5,20-diacetonide] (compound dose: 10 uM), in the experiment on MDA-MB-231 [1], the cell viability worked out at 1.09 ± 0.23. For the same compound, in the experiment with MDA-MB-231 [2], the kynurenine production was determined as 0.893 ± 0.14.
